Targets with a hit are over-represented here; the source holds about 6,500 in all. About 2% of all pairs of compound and target were hits.
compound: COC(=O)C#Cc1ccccc1 [methyl 3-phenylpropiolate]; test: log2 ratio of iodoacetamide-alkyne labeling of the cysteine site, DMSO over compound (competition); higher = stronger covalent engagement of the cysteine by the compound, active = 1 or more; conditions: 500 µM; treatment time 1 h; system: HEK293T cell lysate
Method in brief: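 After 1 h at ambient temperature with vehicle or electrophile (500 µM), HEK293T lysate (2 mg/mL) was labelled for 1 h with iodoacetamide alkyne and clicked to sCIP-TMT reagents. Pooled samples were trypsin-digested overnight at 37 °C, streptavidin-enriched, acid-eluted and analysed by Orbitrap Eclipse LC-MS/MS with FAIMS, then quantified in FragPipe over three replicates with duplicate channels. A cysteine's log2 competition ratio is its mean control-channel over mean compound-channel reporter intensity. Cysteines quantified in only one replicate were not included.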

Sequence of UniProt P00390 (P00390 whole entry, looked up): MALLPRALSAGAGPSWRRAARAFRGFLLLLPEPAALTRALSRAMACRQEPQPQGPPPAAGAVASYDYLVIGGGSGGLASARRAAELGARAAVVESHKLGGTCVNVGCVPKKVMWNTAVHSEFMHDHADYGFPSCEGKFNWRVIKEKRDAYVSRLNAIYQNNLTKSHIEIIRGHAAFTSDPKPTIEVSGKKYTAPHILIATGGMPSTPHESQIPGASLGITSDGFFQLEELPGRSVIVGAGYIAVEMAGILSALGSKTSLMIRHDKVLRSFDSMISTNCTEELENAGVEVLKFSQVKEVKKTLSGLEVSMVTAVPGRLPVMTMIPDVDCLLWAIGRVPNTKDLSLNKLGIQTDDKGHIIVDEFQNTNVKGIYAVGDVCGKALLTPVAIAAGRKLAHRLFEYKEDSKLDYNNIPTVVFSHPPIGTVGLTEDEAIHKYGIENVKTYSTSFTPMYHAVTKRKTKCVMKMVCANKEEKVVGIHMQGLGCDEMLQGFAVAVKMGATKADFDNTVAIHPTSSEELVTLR
Sequence of UniProt P37802 (P37802 whole entry, looked up): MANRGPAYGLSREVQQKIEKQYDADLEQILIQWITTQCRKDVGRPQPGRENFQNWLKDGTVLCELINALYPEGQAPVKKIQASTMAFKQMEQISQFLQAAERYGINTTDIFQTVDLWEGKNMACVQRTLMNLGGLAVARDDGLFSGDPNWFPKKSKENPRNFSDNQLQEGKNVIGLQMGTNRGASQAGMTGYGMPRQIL
Sequence of UniProt P48643 (P48643 whole entry, looked up): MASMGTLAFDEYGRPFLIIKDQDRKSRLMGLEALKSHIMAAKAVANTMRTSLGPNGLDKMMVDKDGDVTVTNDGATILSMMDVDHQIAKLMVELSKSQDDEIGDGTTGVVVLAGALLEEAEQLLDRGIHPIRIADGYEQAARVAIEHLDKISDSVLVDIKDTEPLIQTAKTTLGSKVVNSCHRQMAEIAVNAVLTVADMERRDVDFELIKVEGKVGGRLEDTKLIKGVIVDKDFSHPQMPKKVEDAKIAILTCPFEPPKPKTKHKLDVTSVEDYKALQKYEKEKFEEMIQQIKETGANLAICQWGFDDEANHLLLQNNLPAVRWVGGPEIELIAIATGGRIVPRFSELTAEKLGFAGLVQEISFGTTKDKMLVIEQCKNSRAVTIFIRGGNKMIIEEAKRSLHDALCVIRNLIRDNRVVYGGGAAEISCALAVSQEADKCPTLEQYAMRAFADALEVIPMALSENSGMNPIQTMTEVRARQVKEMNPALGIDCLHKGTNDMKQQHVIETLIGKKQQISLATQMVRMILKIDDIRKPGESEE
Sequence of UniProt P07814 (P07814 whole entry, looked up): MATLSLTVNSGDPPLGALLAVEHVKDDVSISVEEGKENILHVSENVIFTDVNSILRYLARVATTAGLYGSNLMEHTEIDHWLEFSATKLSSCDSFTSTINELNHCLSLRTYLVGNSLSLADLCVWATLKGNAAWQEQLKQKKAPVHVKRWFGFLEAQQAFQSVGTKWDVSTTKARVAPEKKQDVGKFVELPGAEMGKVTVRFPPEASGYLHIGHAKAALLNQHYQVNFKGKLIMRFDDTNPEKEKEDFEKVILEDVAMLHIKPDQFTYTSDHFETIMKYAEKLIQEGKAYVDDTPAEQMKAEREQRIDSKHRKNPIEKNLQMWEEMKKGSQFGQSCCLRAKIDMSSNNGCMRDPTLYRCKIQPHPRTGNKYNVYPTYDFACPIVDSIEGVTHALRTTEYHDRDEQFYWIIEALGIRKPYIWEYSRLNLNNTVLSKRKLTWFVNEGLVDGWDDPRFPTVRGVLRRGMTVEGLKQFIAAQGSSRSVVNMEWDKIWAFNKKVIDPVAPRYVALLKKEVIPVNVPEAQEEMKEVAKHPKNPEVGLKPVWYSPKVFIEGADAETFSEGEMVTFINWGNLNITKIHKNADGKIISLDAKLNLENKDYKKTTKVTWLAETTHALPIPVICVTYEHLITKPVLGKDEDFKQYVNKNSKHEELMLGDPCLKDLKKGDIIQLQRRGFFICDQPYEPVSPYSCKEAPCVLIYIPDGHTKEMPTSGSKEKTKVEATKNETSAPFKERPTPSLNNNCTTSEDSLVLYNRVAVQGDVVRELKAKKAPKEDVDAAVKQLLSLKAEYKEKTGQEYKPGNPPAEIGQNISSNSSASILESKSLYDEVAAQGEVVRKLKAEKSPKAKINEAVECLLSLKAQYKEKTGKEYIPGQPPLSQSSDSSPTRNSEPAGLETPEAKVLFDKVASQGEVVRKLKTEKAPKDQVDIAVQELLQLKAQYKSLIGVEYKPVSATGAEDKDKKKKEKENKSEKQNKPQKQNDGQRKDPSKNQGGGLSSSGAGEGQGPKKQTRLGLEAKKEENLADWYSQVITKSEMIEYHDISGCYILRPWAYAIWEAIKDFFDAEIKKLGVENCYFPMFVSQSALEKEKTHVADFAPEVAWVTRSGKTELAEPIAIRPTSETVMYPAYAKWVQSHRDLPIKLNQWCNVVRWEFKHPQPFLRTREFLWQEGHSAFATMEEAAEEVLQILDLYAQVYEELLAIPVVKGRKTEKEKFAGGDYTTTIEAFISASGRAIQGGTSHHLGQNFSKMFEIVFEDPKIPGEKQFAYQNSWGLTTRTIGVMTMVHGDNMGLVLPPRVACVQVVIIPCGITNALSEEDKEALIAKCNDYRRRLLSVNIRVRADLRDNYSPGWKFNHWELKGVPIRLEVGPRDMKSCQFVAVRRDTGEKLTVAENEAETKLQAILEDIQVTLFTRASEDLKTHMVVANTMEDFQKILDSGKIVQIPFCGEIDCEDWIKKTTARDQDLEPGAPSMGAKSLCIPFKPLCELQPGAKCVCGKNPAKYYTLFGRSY
Sequence of UniProt P49069 (P49069 whole entry): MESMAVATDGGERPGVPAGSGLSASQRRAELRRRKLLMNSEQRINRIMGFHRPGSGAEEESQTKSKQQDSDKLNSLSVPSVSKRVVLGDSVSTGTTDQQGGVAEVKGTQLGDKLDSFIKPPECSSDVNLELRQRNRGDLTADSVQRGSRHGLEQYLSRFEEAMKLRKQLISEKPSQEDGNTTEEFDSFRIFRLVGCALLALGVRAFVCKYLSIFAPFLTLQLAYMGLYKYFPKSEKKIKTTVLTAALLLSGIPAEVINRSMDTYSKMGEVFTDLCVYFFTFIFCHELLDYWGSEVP
Sequence of UniProt P49368 (P49368 whole entry, looked up): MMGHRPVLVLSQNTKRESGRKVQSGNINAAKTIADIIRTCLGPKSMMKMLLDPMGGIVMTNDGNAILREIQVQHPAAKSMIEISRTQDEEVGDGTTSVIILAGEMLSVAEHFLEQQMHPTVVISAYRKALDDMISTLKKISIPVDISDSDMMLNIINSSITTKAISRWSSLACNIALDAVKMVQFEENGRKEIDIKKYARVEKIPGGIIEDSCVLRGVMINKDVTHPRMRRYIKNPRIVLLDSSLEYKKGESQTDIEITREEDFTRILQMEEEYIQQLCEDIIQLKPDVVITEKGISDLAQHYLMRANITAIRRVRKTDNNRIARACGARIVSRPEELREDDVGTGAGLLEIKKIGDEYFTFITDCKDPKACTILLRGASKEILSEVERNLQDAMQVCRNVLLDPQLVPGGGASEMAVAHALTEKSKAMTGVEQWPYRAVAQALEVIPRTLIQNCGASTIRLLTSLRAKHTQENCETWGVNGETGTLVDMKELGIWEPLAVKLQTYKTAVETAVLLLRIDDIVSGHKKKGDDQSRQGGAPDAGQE
Sequence of UniProt P37268 (P37268 whole entry, looked up): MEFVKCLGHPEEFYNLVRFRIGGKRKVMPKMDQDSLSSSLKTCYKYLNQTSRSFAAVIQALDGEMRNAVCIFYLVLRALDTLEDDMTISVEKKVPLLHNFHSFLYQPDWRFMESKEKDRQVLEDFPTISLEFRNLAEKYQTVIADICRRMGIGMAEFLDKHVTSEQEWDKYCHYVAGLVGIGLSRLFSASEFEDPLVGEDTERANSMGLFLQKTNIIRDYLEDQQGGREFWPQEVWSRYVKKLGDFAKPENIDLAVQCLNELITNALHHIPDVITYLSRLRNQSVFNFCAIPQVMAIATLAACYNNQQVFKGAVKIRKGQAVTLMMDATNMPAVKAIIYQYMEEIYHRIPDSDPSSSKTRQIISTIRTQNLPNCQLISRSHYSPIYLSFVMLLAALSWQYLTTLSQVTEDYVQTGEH
Sequence of UniProt P33981 (P33981 whole entry, looked up): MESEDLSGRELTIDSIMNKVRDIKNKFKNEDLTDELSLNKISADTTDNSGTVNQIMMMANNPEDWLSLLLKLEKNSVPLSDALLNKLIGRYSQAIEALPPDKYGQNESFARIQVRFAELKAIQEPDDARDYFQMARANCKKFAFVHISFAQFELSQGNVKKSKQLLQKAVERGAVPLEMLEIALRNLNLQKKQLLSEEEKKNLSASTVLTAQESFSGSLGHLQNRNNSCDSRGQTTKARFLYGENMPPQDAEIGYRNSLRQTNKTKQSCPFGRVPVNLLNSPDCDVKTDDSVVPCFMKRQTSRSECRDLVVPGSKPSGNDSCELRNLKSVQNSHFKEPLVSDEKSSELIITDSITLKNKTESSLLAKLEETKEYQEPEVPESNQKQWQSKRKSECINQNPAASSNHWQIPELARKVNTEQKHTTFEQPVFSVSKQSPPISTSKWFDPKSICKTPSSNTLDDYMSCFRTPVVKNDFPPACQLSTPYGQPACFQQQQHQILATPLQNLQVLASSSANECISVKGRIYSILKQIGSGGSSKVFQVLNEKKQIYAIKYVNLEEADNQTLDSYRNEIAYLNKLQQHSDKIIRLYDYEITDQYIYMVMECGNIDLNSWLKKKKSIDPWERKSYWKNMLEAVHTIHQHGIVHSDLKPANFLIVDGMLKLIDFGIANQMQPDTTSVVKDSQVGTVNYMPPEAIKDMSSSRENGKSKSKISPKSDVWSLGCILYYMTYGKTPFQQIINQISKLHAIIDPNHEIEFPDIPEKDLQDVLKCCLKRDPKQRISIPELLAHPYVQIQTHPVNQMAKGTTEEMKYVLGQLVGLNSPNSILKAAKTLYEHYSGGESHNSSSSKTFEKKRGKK

log2 ratio of iodoacetamide-alkyne labeling, inactive:
PML C338 (UniProt P29590) 0.413
SEC24B C562 (UniProt O95487) 0.735
MTHFD1 C143 (UniProt P11586) -0.0254
FLNA C1018 (UniProt P21333) 0.0782
CCT3 C475 (UniProt P49368) 0.185
TAGLN2 C38 (UniProt P37802) -0.0194
HNRNPM C653 (UniProt P52272) 0.0149
MAP1B C2065 (UniProt P46821) 0.623
GSR C102 (UniProt P00390) 0.154
FASN C1186 (UniProt P49327) -0.0549
EPRS C92 (UniProt P07814) 0.571
TTK C284 (UniProt P33981) 0.53
FDFT1 C6 (UniProt P37268) 0.233
HNRNPF C290 (UniProt P52597) 0.0362
CAMLG C123 (UniProt P49069) 0.308
CCT5 C377 (UniProt P48643) 0.18
HSPA4L C167 (UniProt O95757) -0.00119
EEF2 C369 (UniProt P13639) 0.24
CCT4 C337 (UniProt P50991) 0.0635
MTHFD1 C691 (UniProt P11586) 0.242
MSN C284 (UniProt P26038) -0.16

From the supplement of paper PMC11006884
